Assay results: PubChem BioAssay AID1259343 (VanderVen Lab, College of Veterinary Medicine, Cornell …, 2017)
The whole screen tested about 6,200 compounds, of which about 2,900 (47%) were called active. So high a share suggests a set chosen from earlier hits. The list shows a part of the results. Unmarked numbers belong to inactive results. Cut-off read from the data, not from the text of the source: active = inhibition above about 50%; inactive = the rest.

test: Mycobacterium tuberculosis growth inhibition, primary screen (AID 1259343); conditions: inhibition: at 10 µM, active compounds read high; outcome: 10 uM

| SMILES | inhibition |
| --- | --- |
| COc1c(O)cc(O)cc1O | 19.6% |
| Fc1ccc(SCCc2ccncc2)cc1 | 57.7% (active) |
| Cc1cc(=O)[nH]c(-n2nc(C3CC3)cc2NC(=O)c2cccc3ccccc23)n1 | 99.8% (active) |
| Cc1cc(C2=NNC(=NCC3CCCO3)SC2)c(C)n1Cc1cccs1 (configuration not stated) | 23.6% |
| Cc1cc(NC(=O)c2cccc3ccccc23)n(-c2nc(C)c(C)c(=O)[nH]2)n1 | -30.4% |
| COCC(=O)Nc1ccc(Oc2cccc(C)c2)cc1 | 76.6% (active) |
| COc1ccccc1-n1cc(-c2ccnc(N(C)Cc3cccc(C)n3)n2)cn1 | 29.4% |
| O=S(=O)(Nc1cc(Cl)ccc1F)c1cc(Cl)ccc1Cl | 28.1% |
| CC(NC(=O)CN(C)CC(=O)Nc1ccc(Cl)c(Cl)c1)c1ccco1 (configuration not stated) | 86.6% (active) |
| FC(F)(F)c1nc2n(n1)C(c1ccc(Cl)cc1)C1=C(N2)c2ccccc2OC1 (configuration not stated) | inactive |
| COc1ccc(CN(C)C(=O)NCC2Cc3ccccc3O2)cc1 (configuration not stated) | -43.1% |
| C(=Nn1c(-c2ccccc2)csc1=NCCc1ccccc1)c1ccccn1 | 21.8% |
| Fc1ccc(CC2CCN(Cc3nc(CC4CC4)no3)CC2)cc1 | 83.5% (active) |
| O=[N+]([O-])c1cc(Cl)ccc1NS(=O)(=O)c1cccc(C(F)(F)F)c1 | -1.17% |
| O=c1c2c3c(sc2[nH]c(=S)n1CC1CCCO1)CCCC3 (configuration not stated) | 68.2% (active) |
| Oc1ccc(C=NNC(=S)NCC2CCCO2)c(O)c1 (configuration not stated) | 101% (active) |
| Cc1sc(NC(=O)c2ccc3c(c2)CC(C)N3S(C)(=O)=O)nc1-c1ccc(F)cc1 (configuration not stated) | 44.9% |
| CC(C)(C)C(=O)NC(=S)NC1=CC2N=C(c3ccncc3)OC2C=C1 (configuration not stated) | 54.2% (active) |
| O=C(NC1CCCCC1)c1cnccn1 | 47.9% |
| O=C(N=C1N=C2N=CC=CN2Cc2ccccc21)Nc1ccc(Cl)c(Cl)c1 | 88% (active) |
| O=C(NCCc1ccc(F)cc1)c1ccc(-c2cccc(Cl)c2)s1 | 28.2% |
| Cc1sc(NC(=O)CC2(CC(=O)O)CCCCC2)c(C#N)c1C | -8.62% |
| Cc1cc(=O)[nH]c(-n2nc(-c3cccs3)cc2NC(=O)C2CC2)n1 | 2.59% |
| Cc1ccc(-c2noc(-c3ccc(Br)o3)n2)cc1 | 55.7% (active) |
| CCC(C)(C)NC(=O)COC(=O)c1ccc(-c2ccc(O)cc2)cc1 | 50.1% (active) |
| O=C1C=C2C(=CCOC2O)O1 (configuration not stated) | 98.2% (active) |

| SMILES | inhibition |
| --- | --- |
| Oc1cc(OCCN2CCN(Cc3ccc4c(c3)OCO4)CC2)ccc1-c1[nH]ncc1-c1ccccc1 | 81.6% (active) |
| O=C(NN=CC=Cc1ccccc1)c1cc(C23CC4CC(CC(C4)C2)C3)[nH]n1 | 11.1% |
| Cc1ccccc1CN1CCN(c2ccc(S(=O)(=O)C(F)F)cc2)CC1 | 27.6% |
| Cc1cc(NC(=O)c2cc(Cl)ccc2Cl)n(-c2nc3c(c(=O)[nH]2)CCC3)n1 | 37.1% |
| CCc1cc(=O)[nH]c(-n2nc(C)cc2NC(=O)c2cccc(OC)c2OC)n1 | 102% (active) |
| CS(=O)(=O)NCc1cccc(-c2ccc(C#N)s2)c1 | 2.92% |
| FC(F)(F)CCc1ccnc(NCC2COc3ccccc3O2)n1 (configuration not stated) | 24.3% |
| O=c1c(-c2ccc3c(c2)OCCO3)c(C(F)(F)F)oc2cc(O)ccc12 | 104% (active) |
| O=C(Nc1cccc2ncccc12)C1CC2CCCC(C1)C2=O (configuration not stated) | -15.1% |
| Oc1ccc(C=NNc2ncnc3scc(-c4ccccc4)c23)c(O)c1 | 12.7% |
| N#Cc1cnc(N(Cc2cccc(O)c2)CC2CC2)c(Cl)c1 | -4.43% |
| Cc1ccc(N2C(=O)N(CCOc3cccc(Br)c3)C(=O)C2C)cc1 (configuration not stated) | 27.6% |
| Nc1nc(-c2ccc3c(c2)OCO3)cs1 | -28.1% |
| CN(Cc1cccc(C(F)(F)F)c1)C(=O)c1cn(Cc2ccccc2Cl)nn1 | 20.9% |
| Cc1cc(CC(=O)NC2CC2c2ccc(Br)cc2)no1 (configuration not stated) | 13.2% |
| COc1ccccc1NC(=O)N(Cc1ccsc1)C1CC1 | 16% |
| Fc1ccccc1-c1nc(-c2ccc(Br)o2)no1 | 28.8% |
| CCc1c(C)nc(-n2nc(C)cc2NC(=O)C23CC4CC(CC(C4)C2)C3)[nH]c1=O | -26.4% |
| O[N+]1=CC=CCC1=S.On1ccccc1=S.[Zn] | 102% (active) |
| CCOc1ccc(OCCCOc2ccc(Cl)c(C)c2)cc1 | 44.9% |
| Fc1ccccc1CSc1ncnc2c1nnn2Cc1ccccc1F | 94.8% (active) |
| O=C(CNc1ccc(Cl)cc1F)N1CCCc2ccccc21 | 50.7% (active) |
| C(=Nc1ccc(C23CC4CC(CC(C4)C2)C3)cc1)c1ccncc1 | -6.32% |
| Fc1ccccc1CON=C1CCN(c2ncccn2)CC1 | 83.5% (active) |
| COc1cccc(-c2cc(CC(=O)NCCC3=CCCCC3)no2)c1 | 83.2% (active) |
| CC(Cc1ccccc1Cl)NC(=O)c1ccccn1 (configuration not stated) | 70.5% (active) |

| SMILES | inhibition |
| --- | --- |
| Brc1c(-c2ccccc2)nc2ccccn12 | 40% |
| O=C1NC(=S)SC1=Cc1ccc(F)c(F)c1 | 88.5% (active) |
| O=c1cc(-c2ccccc2)oc2cc(O)c(O)cc12 | 95.7% (active) |
| O=S(=O)(NC1CCN(C2CC2)CC1)c1cc(Cl)cc(Cl)c1 | 4.16% |
| Fc1ccccc1-c1noc2nc(NC3CC3)ccc12 | 70.5% (active) |
| C=C(C)CNC(=S)NN=CC1=CCC2CC1C2(C)C (configuration not stated) | 23% |
| O=C1N=c2ccc(Br)cc2=C1c1sc(NS(=O)(=O)Cc2ccccc2)nc1O | 16.2% |
| COc1cccc(CC2(CO)CCCN(C(=O)CCCc3ccc(Cl)cc3)C2)c1 (configuration not stated) | 20.4% |
| CCCc1nc(N2CC[C@@H](c3ccc4ccccc4c3)[C@H](O)C2)no1 | 23% |
| S=c1nc(NC2CC2)c2ccccc2[nH]1 | 85.5% (active) |
| CCOC(=O)c1cnn(Cc2ccc(C)cc2)c1N | 71.9% (active) |
| COc1nc(C)ccc1CNC(=O)C(=O)Nc1cccc(F)c1F | 8.51% |
| Oc1c(N=Nc2ccccc2)cc2c3c1CCCN3CCC2 | 16.8% |
| O=C(CN1CCCC1=O)Nc1ccc(C23CC4CC(CC(C4)C2)C3)cc1 | 81.6% (active) |
| O=C1CC(c2ccc3c(c2)OCCO3)Oc2ccc(Br)cc21 (configuration not stated) | inactive |
| C(=NNc1nc2ccccc2[nH]1)C(=NNc1nc2ccccc2[nH]1)c1ccccc1 | 79.8% (active) |
| CCOC(=O)c1c(NC(=O)c2c(F)c(F)c(F)c(F)c2F)sc2c1CCN(c1ccc(Cl)nc1)C2 | 61.8% (active) |
| Cc1ncc(CNC(=O)N2CCC(C(C)C)CC2)s1 | -9.36% |
| c1ccc2c(c1)oc1c(NCC3CCCCC3)ncnc12 | 23.3% |
| Cn1nccc1CNC(=O)c1ccc(COc2cc(Cl)ccc2Cl)o1 | 35% |
| CC(C)CN(CC(=O)Nc1nc(CC(=O)NCc2ccc(F)cc2)cs1)C(=O)c1ccc(Cl)cc1 | -3.41% |
| CC(C)(C)C(=O)Nc1nnc(-c2ccc3c(c2)CCCC3)o1 | 92.3% (active) |
| c1ccc2sc(Sc3ncnc4sccc34)nc2c1 | 59.5% (active) |
| CC(=NNc1nc2ccccc2[nH]1)c1ccc(C)o1 | 84.2% (active) |
| CC(C)c1ccc(NC(=O)c2ccc(S(N)(=O)=O)cc2)cc1 | 2.35% |
| CC1CCC(NC(=O)CSc2nnc(C(C)C)o2)CC1 (configuration not stated) | 32.9% |

| SMILES | inhibition |
| --- | --- |
| Cc1ccccc1-c1nnc(CN2CCCC3CCCC32)o1 (configuration not stated) | 59% (active) |
| Cc1cc(NC(=O)C(C)(C)Oc2ccc(Cl)cc2)n(-c2nc(C)c(C)c(=O)[nH]2)n1 | 100% (active) |
| COc1cccc(C(=O)Nc2cc(-c3cccs3)nn2-c2nc(C)c(C)c(=O)[nH]2)c1OC | -24.6% |
| Cc1nnc(N2C(=O)C(=O)C(=C(O)c3ccc(OC(C)C)cc3)C2c2ccc([N+](=O)[O-])cc2)s1 (configuration not stated) | 35.4% |
| Cc1ccc(CSc2nc(CC(=O)NC3CCCCC3)cs2)cc1 | 81.7% (active) |
| Clc1ccc(OCCOC2OCCOC2OCCOc2ccc(Cl)cc2)cc1 (configuration not stated) | 76.8% (active) |
| O=C(Nc1cccc(-c2cccc(F)c2)c1)C1CCN(CCCn2cccn2)CC1 | 89.5% (active) |
| CC(C)c1nccc(-c2nccn2CC2(O)CCN(C)CC2)n1 | -4.81% |
| CCOc1cc(C=NNc2nc(C)cs2)ccc1OC | 72% (active) |
| CCC(C)(C)C1CCC(NC(=O)c2ccnc(C)n2)CC1 (configuration not stated) | 70.8% (active) |
| COc1ccc(C[C@H](N)C(=O)N[C@@H]2[C@@H](CO)OC(n3cnc4c(N(C)C)ncnc43)[C@@H]2O)cc1 (some centres not stated) | 66.6% (active) |
| CN1CC(C(=O)Nc2ccc3nc(C4CC4)oc3c2)CC1=O (configuration not stated) | -6.81% |
| Cc1cc(C)c(CN2CCC(CO)(CCOc3ccccc3)CC2)cc1C | 17.3% |
| NC(=O)c1cc(Cl)ccc1OCc1ccccc1Br | 1.54% |
| Nc1ncc(Cc2ccc(F)c(Cl)c2)s1 | -17.6% |
| O=c1nc(SCc2ccc(C(F)(F)F)cc2)nc2ccccn12 | -29.6% |
| COc1ccc(-c2noc(COc3cccc4c3OCCO4)n2)cc1 | 51.6% (active) |
| CCOC(=O)Cn1c(=NC(=O)c2ccccc2[N+](=O)[O-])sc2cc(C(C)C)ccc21 | 3.22% |
| C=CCNC(=S)NN=C1CCCCc2ccccc21 | -17.9% |
| CCc1nc2c(c(=O)c3ccccc3n2C)c(=O)n1CCc1ccccc1 | -31.8% |
| CC1Cc2cc(-c3cc(CC(=O)NCc4ccco4)no3)ccc2O1 (configuration not stated) | 92.3% (active) |
| Cc1nc(-c2ccc(NC(=O)COC3CCCCC3)cc2)cs1 | 95% (active) |
| CN(C1CCCCC1)S(=O)(=O)NCC1Cc2ccccc2O1 (configuration not stated) | -12.8% |
| N#Cc1ccc(S(=O)(=O)N2CCC(Cc3ccc(F)cc3)CC2)cc1 | 60.9% (active) |
